This note sets out measurements from ChEMBL document CHEMBL1961873, “Compounds: GSK PKIS; Assays: Nanosyn kinase panel” (2012).

Assay [1] deals with Sphingosine kinase 1 (Homo sapiens) (UniProt Q9NYA1). The following applies: at 1 µM.
Assay [2] addresses T1, Sphingosine kinase 2 (Homo sapiens) (UniProt Q9NRA0).
T1 sequence (whole entry): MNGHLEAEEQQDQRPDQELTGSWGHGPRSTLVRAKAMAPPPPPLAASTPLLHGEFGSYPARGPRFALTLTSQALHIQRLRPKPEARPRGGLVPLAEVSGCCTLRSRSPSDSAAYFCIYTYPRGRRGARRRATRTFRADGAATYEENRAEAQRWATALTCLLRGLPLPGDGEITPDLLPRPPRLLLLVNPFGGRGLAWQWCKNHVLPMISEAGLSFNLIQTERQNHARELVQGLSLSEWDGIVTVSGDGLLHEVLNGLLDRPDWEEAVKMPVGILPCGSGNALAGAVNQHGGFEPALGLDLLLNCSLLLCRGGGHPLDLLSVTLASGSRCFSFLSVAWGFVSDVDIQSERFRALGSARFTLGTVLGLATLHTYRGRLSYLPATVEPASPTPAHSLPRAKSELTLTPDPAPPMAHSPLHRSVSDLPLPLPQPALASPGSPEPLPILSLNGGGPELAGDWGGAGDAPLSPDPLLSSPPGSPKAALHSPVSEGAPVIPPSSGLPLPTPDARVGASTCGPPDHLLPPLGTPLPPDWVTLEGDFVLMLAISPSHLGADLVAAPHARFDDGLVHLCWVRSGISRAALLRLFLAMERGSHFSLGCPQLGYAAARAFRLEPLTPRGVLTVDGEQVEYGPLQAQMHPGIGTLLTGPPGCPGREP
The following applies: at 0.1 µM.

For assay [3], the target named is T1, Sphingosine kinase 2 (Homo sapiens). The following applies: at 1 µM.
Assay [4] has as its target Casein kinase II subunit alpha (Homo sapiens) (UniProt P68400). The settings on record: at 0.1 µM.
For assay [5] the target is unchanged. The following applies: at 1 µM.
The target of assay [6] is T2, Inhibitor of nuclear factor kappa-B kinase subunit alpha (Homo sapiens) (UniProt O15111).
T2 sequence (whole entry): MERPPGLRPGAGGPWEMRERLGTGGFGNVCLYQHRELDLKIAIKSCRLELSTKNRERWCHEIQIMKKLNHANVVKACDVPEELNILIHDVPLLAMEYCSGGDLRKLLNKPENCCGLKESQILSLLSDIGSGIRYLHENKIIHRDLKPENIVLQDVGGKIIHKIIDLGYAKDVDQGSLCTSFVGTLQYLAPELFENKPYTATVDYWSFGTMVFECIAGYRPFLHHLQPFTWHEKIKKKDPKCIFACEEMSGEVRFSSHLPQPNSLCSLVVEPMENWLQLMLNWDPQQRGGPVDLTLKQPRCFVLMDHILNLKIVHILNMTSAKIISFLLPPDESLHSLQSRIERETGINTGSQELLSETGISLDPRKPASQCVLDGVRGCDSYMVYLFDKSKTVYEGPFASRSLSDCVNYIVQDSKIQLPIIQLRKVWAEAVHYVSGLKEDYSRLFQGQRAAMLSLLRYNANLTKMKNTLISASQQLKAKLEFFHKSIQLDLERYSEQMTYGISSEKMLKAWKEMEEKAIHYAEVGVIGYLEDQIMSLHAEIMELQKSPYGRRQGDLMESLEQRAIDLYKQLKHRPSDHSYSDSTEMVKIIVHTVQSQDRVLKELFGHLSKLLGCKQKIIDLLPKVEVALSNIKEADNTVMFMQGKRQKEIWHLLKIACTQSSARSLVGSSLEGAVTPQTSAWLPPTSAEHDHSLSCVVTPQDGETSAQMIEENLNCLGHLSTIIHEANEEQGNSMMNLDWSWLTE
The settings on record: at 0.1 µM.

Assay [7] has as its target T2, Inhibitor of nuclear factor kappa-B kinase subunit alpha (Homo sapiens). The settings on record: at 1 µM.
The target in assay [8] is T3, Inhibitor of nuclear factor kappa-B kinase subunit beta (Homo sapiens) (UniProt O14920).
T3 sequence (whole entry): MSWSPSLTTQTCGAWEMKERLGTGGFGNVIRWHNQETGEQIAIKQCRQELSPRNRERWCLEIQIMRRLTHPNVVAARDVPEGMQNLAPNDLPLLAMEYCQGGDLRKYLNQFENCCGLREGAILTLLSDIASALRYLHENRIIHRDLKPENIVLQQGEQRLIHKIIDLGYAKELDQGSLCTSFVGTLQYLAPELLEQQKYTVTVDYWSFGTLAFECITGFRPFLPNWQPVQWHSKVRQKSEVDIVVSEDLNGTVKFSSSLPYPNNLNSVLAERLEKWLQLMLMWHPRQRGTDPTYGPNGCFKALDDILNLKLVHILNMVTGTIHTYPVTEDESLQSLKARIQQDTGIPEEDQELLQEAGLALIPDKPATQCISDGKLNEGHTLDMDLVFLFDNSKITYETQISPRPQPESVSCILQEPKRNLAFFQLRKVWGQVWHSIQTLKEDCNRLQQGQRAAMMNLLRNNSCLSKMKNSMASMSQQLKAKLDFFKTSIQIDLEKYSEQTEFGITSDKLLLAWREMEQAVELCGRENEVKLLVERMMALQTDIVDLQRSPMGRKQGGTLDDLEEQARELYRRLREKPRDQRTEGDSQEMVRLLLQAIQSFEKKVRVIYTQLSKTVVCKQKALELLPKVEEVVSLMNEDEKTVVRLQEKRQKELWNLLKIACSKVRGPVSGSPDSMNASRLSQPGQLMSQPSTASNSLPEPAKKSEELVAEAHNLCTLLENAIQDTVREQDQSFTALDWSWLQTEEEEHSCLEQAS
The settings on record: at 0.1 µM.

Assay [9] deals with T3, Inhibitor of nuclear factor kappa-B kinase subunit beta (Homo sapiens). The settings on record: at 1 µM.
The target of assay [10] is T4, Inhibitor of nuclear factor kappa-B kinase subunit epsilon (Homo sapiens) (UniProt Q14164).
T4 sequence (whole entry): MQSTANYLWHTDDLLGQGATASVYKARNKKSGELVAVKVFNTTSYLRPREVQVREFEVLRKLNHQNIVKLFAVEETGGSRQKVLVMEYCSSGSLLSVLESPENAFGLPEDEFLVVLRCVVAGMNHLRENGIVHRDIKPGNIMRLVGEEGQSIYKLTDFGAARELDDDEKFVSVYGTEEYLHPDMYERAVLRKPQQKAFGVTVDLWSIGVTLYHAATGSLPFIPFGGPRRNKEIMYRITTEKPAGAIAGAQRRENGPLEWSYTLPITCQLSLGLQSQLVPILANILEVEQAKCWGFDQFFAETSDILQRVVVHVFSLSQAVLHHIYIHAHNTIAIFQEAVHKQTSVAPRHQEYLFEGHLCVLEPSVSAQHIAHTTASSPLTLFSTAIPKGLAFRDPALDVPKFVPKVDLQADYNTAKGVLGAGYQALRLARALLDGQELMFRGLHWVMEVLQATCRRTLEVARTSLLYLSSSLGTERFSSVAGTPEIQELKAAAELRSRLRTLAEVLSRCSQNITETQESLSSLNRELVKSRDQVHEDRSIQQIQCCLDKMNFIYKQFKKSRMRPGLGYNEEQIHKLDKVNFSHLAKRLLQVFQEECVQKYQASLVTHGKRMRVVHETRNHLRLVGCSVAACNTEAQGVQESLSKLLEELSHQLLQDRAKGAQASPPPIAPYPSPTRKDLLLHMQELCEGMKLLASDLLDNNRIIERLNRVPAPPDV
The following applies: at 0.1 µM.

The target of assay [11] is T4, Inhibitor of nuclear factor kappa-B kinase subunit epsilon (Homo sapiens). The following applies: at 1 µM.
In assay [12] the target is T5, Serine/threonine-protein kinase Nek1 (Homo sapiens) (UniProt Q96PY6).
T5 sequence (whole entry): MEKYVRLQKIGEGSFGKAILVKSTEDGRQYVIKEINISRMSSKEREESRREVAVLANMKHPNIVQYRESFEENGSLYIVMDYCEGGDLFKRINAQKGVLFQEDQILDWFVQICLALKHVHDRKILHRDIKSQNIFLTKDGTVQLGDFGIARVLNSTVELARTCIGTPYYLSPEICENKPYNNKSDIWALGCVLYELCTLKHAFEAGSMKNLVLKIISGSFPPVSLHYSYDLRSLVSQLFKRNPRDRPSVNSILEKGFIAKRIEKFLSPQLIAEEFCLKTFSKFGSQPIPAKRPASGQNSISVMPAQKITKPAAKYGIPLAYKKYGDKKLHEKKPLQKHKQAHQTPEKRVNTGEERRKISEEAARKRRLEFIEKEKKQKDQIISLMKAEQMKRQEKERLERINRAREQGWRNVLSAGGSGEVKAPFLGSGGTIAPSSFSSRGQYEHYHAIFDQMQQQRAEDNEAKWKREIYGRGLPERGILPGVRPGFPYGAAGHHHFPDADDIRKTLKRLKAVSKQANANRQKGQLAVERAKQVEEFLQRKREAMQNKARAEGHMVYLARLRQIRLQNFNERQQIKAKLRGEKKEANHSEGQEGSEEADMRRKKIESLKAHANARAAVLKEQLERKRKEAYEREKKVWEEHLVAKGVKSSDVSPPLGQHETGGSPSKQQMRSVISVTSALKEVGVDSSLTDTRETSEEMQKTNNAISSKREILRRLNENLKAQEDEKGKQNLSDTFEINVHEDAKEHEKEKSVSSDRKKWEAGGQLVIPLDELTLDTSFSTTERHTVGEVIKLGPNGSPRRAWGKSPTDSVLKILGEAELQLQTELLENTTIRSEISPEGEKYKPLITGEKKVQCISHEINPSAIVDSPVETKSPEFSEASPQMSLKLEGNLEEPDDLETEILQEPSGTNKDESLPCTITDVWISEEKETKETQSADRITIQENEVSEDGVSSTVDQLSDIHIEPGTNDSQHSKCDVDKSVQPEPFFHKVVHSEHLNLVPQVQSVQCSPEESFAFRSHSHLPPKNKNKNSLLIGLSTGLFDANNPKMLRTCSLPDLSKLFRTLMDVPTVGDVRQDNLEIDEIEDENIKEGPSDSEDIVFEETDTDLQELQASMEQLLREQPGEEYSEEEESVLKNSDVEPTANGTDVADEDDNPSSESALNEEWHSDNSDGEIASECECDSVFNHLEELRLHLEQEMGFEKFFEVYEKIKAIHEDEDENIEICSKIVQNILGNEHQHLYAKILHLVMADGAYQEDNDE
The settings on record: at 0.1 µM.

Assay [13] concerns the target T5, Serine/threonine-protein kinase Nek1 (Homo sapiens). The following applies: at 1 µM.
Assay [14] deals with T6, Serine/threonine-protein kinase Nek2 (Homo sapiens) (UniProt P51955).
T6 sequence (whole entry): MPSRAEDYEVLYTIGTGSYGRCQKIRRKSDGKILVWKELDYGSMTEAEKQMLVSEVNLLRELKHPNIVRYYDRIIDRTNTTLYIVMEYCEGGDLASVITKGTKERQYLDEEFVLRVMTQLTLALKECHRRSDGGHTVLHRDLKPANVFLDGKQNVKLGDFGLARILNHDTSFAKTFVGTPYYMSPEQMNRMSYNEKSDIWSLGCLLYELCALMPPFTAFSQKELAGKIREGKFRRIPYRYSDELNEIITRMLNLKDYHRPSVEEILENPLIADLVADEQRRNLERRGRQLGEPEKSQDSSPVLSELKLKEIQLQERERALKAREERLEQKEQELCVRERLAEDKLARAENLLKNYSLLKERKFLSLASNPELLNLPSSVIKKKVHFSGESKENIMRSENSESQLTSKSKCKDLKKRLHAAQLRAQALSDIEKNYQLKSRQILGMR
The following applies: at 0.1 µM.

Assay [15] deals with T6, Serine/threonine-protein kinase Nek2 (Homo sapiens). The settings on record: at 1 µM.
Assay [16] addresses Serine/threonine-protein kinase Nek6 (Homo sapiens) (UniProt Q9HC98). The following applies: at 0.1 µM.
Assay [17] has the same target. The settings on record: at 1 µM.
Assay [18] deals with Serine/threonine-protein kinase Nek7 (Homo sapiens) (UniProt Q8TDX7). The settings on record: at 0.1 µM.
Sequence of Serine/threonine-protein kinase Nek7 (Homo sapiens) (Q8TDX7 whole entry, looked up): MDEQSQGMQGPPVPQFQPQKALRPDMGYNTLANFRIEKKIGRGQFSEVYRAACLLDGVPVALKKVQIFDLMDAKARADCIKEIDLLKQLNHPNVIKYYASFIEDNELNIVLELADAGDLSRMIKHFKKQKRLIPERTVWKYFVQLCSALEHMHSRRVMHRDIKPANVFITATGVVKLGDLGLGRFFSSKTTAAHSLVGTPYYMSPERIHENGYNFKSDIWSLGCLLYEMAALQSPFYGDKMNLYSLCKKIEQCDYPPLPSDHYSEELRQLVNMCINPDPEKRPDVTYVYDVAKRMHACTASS
Assay [19] has the same target. The following applies: at 1 µM.
The target in assay [20] is T7, Serine/threonine-protein kinase Nek9 (Homo sapiens) (UniProt Q8TD19).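 Further: reported value is the mean percent inhibition of NEK9.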
T7 sequence (whole entry): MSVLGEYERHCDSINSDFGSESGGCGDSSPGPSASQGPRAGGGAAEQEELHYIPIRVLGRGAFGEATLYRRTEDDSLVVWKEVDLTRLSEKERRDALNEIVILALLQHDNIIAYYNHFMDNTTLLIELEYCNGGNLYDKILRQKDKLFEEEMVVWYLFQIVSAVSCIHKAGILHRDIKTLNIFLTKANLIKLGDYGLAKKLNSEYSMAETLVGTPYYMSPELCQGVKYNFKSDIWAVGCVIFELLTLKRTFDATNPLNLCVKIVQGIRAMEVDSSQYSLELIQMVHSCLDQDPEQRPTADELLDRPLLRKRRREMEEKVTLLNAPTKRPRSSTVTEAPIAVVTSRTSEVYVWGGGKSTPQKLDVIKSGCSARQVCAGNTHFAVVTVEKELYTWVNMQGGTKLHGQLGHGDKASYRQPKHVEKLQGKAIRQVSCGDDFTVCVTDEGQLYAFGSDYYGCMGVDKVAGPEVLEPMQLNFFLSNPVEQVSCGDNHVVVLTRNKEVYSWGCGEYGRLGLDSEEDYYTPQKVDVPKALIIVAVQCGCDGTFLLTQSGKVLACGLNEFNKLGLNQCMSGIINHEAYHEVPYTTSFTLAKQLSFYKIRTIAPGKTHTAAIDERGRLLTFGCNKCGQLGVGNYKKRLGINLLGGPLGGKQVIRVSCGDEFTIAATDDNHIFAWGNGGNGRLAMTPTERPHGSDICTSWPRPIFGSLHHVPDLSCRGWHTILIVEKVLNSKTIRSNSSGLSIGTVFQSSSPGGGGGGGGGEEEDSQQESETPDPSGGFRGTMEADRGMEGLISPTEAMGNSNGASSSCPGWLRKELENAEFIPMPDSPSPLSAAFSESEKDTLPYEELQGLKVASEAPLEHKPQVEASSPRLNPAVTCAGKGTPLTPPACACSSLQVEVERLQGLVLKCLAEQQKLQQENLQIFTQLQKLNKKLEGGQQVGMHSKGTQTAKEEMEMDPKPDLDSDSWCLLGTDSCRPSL
The settings on record: at 0.1 µM.

Sequence of Casein kinase II subunit alpha (Homo sapiens) (P68400 whole entry, looked up): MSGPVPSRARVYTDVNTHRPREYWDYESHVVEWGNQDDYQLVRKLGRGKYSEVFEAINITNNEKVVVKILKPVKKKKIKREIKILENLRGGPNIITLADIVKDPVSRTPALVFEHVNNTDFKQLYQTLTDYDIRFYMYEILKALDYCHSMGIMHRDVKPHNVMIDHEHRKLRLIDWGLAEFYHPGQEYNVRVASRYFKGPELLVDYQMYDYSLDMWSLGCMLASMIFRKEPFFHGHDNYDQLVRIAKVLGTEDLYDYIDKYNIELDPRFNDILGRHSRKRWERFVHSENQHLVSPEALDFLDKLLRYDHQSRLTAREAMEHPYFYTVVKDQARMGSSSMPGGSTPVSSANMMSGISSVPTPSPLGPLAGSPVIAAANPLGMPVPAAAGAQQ
Sequence of Serine/threonine-protein kinase Nek6 (Homo sapiens) (Q9HC98 whole entry): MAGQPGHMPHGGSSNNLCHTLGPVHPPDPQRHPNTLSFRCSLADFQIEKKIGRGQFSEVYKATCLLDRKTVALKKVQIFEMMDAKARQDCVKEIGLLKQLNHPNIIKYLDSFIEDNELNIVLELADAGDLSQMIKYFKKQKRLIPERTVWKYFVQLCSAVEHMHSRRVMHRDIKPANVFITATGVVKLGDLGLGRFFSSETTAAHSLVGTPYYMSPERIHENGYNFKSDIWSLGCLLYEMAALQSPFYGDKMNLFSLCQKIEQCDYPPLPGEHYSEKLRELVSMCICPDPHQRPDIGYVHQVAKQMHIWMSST
Sequence of Sphingosine kinase 1 (Homo sapiens) (Q9NYA1 whole entry): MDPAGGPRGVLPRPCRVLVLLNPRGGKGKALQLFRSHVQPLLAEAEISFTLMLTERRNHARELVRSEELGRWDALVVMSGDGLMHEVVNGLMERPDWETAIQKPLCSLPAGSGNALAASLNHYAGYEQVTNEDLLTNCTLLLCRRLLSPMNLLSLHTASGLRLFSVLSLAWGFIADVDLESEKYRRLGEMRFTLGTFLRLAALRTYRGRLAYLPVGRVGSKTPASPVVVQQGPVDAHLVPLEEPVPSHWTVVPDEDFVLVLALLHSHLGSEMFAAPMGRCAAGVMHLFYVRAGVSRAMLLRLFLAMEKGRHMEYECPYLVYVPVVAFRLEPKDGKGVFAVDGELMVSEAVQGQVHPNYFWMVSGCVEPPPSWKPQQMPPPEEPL

Regarding `O=C1Nc2ccccc2/C1=C1\CCc2cc(O)ccc21`, the inhibition (usually the change of the read-out against control, counted positive when it falls) in assay [1] is -8.14%; in assay [2], -0.36%; in assay [3], -2.47%; in assay [4], 3.18%; in assay [5], 9.1%; in assay [6], 13%. For the same compound, the inhibition in assay [7] amounted to 5.45%; in [8], 5.41%; in [9], 5.64%; in assay [10], 6.27%; in [11], 20.3%; in assay [12] it was 3.11%. Further, the inhibition in assay [13] worked out at 4.37%; in [14] it was 7.09%; in assay [15], 5.47%; in assay [16], 1.9%; in assay [17], 1.99%; in assay [18], 5.62%. In addition, the inhibition in assay [19] was determined as 4.31%; in assay [20], 8.42%.
